Data from PMC11995724, “Antibiotic target discovery by integrated phenotypic and activity-based profiling of electrophilic fragments” (Cell chemical biology, 2025).
About 75 (2%) of roughly 3,200 compounds showed an effect of 50% or more. For the sample, strong results were picked, then their nearest neighbours and some compounds at random.

System: T1, S. aureus MSSA476
T1 construct: MSSA476
Design: species or system S. aureus MSSA476 (TSB) or V. cholerae SAD30 (LB); 384-well bacterial growth screen at 25 uM, OD600 relative to DMSO control
Conditions: relative growth, OD600, TSB; 25 µM; inhibitor

SMILES | % of control remaining [%]
CCN(Cc1ccccc1)C(=O)CCl [6-O21, N-benzyl-2-chloro-N-ethylacetamide] | 79.9024
CSc1ccc(C(=O)CCl)cc1 [10-E07, 2-chloro-1-[4-(methylsulfanyl)phenyl]ethan-1-one] | 2.1875
N#CC(=Cc1ccccc1)C(=O)NC1CCCCCCC1 [8-G17, 2-cyano-N-cyclooctyl-3-phenylprop-2-enamide] | 98.9212
CC(NC(=O)C(C#N)=Cc1cccc(Cl)c1Cl)c1ccccc1 (stereo not drawn) [9-N04, 2-cyano-3-(2,3-dichlorophenyl)-N-(1-phenylethyl)prop-2-enamide] | 0.5993
Cc1cc(C(=O)CCl)c(C)n1CCc1cccs1 [10-F16, 2-chloro-1-{2,5-dimethyl-1-[2-(thiophen-2-yl)ethyl]-1H-pyrrol-3-yl}ethan-1-one] | 20.3125
N#CC(=Cc1ccc([N+](=O)[O-])c(Cl)c1)C(=O)NC1CCCCC1 [8-B08, 3-(3-chloro-4-nitrophenyl)-2-cyano-N-cyclohexylprop-2-enamide] | 29.8755
C=CC(=O)N(C)CC(=O)N1CCC2(CC1)CC2c1nnc(C(C)C)o1 (centres unmarked) [2-N22, N-methyl-N-(2-oxo-2-{1-[5-(propan-2-yl)-1,3,4-oxadiazol-2-yl]-6-azaspiro[2.5]octan-6-yl}ethyl)prop-2-enamide] | 98.8686
Cc1csc(-n2c(C)cc(C(=O)CCl)c2C)n1 [10-G05, 2-chloro-1-[2,5-dimethyl-1-(4-methyl-1,3-thiazol-2-yl)-1H-pyrrol-3-yl]ethan-1-one] | 121.563
CCC(=O)N1CCc2cc(C(=O)CCl)ccc21 [10-C22, 1-[5-(2-chloroacetyl)-2,3-dihydro-1H-indol-1-yl]propan-1-one] | 125.938
Cc1cccc(CC(=O)CCl)c1 [10-I19, 1-chloro-3-(3-methylphenyl)propan-2-one] | 130.938
CCN(CC(=O)NC1CCS(=O)(=O)C1)C(=O)CCl (stereo not drawn) [4-I19, 2-chloro-N-{[(1,1-dioxo-1lambda6-thiolan-3-yl)carbamoyl]methyl}-N-ethylacetamide] | 127.68
C=CC(=O)N(C)Cc1cn(C)nc1C(C)C [3-F15, N-methyl-N-{[1-methyl-3-(propan-2-yl)-1H-pyrazol-4-yl]methyl}prop-2-enamide] | 119.808
C=CC(=O)N(C)c1ccccc1C(=O)NC [2-O18, N-methyl-2-(N-methylprop-2-enamido)benzamide] | 115.231
CC(Cl)C(=O)NCc1nn(-c2ccccc2)c2c1CCC2 (centres unmarked) [7-P05, 2-chloro-N-({1-phenyl-1H,4H,5H,6H-cyclopenta[c]pyrazol-3-yl}methyl)propanamide] | 91.9937
